Target: Chromo domain-containing protein 1 (Saccharomyces cerevisiae (strain ATCC 204508 / S288c) (Baker's yeast)) (UniProt P32657)
Assay: ScCHD-1 Enzyme Inhibition Assay
Format: functional
Parameters: scale not given: in the data most compounds retested in dose-response had high values
Conditions: 30 µM

Sequence of Chromo domain-containing protein 1 (Saccharomyces cerevisiae (strain ATCC 204508 / S288c) (Baker's yeast)) (P32657 whole entry, the tested form may be a part): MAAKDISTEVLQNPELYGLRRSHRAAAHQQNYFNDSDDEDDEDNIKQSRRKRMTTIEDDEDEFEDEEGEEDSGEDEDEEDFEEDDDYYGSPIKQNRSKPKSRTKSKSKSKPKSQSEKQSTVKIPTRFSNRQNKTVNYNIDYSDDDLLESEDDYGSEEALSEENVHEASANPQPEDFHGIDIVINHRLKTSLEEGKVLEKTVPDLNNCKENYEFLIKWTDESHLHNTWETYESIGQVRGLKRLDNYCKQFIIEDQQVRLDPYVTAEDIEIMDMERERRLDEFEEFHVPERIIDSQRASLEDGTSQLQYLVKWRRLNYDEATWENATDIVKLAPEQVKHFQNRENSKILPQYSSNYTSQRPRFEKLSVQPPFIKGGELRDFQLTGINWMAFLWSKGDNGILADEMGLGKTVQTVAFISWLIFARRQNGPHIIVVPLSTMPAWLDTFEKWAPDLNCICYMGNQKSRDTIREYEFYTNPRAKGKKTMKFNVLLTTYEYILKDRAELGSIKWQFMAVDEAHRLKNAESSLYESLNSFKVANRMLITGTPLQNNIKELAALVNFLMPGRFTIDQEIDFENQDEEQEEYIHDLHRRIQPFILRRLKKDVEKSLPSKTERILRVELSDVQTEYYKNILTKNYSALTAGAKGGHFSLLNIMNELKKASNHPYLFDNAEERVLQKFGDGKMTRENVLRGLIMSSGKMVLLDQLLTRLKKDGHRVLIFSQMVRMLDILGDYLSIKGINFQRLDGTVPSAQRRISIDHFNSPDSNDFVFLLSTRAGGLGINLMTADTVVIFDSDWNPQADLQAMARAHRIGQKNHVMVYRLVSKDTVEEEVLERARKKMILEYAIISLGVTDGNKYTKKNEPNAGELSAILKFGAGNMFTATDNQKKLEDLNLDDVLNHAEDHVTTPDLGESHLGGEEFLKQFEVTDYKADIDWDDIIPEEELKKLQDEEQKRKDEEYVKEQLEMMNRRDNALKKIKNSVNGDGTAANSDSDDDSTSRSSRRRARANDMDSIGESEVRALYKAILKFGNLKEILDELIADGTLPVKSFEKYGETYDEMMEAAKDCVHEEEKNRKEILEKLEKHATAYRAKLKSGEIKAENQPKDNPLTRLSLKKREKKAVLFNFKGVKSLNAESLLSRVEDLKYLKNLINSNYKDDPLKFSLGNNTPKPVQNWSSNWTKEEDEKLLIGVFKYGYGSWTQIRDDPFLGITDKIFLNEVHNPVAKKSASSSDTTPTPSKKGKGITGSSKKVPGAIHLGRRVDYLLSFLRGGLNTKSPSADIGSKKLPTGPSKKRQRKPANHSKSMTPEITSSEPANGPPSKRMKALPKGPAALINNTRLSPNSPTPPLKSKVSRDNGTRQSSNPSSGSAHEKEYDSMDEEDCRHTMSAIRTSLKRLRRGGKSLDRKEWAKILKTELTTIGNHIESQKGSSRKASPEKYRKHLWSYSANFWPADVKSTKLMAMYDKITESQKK

Point of comparison: Cc1nc(CN2CCOC(CNc3cccnn3)C2)cs1 (stereo not given), Percent Effect -6.92%. Against it:
- CC(=O)N1CCCC(Cc2cncc(Br)c2)CC1 (stereo not given) — lower, -26.1%
- COc1ccc(C(CNC(=O)Nc2cn[nH]c2)N2CCOCC2)cc1 (stereo not given) — lower, -20.4%
- Cc1cn2c(n1)CCC(NC(=O)c1ccc(CS(C)(=O)=O)cc1)C2 (stereo not given) — lower, -9.28%
- Cc1cc(NC(=O)NCc2ccccc2OC(F)F)n(C)n1 — higher, -5.23%
- CN(C)CCNC(=O)CNC(=O)N1CCc2c([nH]c3ccc(Cl)cc23)C1 — higher, -0.829%
- CN(Cc1cscn1)C1CCCN(Cc2noc(C3CC3)n2)C1 (stereo not given) — lower, -12.5%
- Nc1nc2c(c(=O)[nH]1)CCN(C(=O)c1cccc3nccnc13)C2 — higher, -0.6%
- Cc1cccc(CNC(CN2CCN(C)CC2)c2ccccc2)c1 (stereo not given) — higher, -5.02%
- CS(=O)(=O)N1CCCCCC1C1CCN(c2ncccc2C#N)CC1 (stereo not given) — higher, 2.11%
- Cc1cccc(C(=O)NCCCN2CCN(c3ccccc3)CC2)c1 — lower, -9.93%
- CCOc1ccc(-c2ccnc(CC)n2)cc1C(=O)O — higher, -1.49%
- CS(=O)(=O)N1CCc2c(cccc2NC(=O)CC(F)(F)F)C1 — higher, -6.43%
- COc1ccccc1Oc1ncccc1CNC(=O)C(C)N1CCCC1 (stereo not given) — lower, -9.98%
- CCOc1ccnc(N2CCN(C(=O)c3cccnc3O)CC2)n1 — higher, -4.5%
- CC(C)c1nn(C)c(Cl)c1CNCc1ccc2c(c1)OCCO2 — higher, 0.827%
- CC(C)COC(C)C(=O)NCc1cc(F)cc(F)c1 (stereo not given) — higher, -5.87%
- CCS(=O)(=O)N1CCC(c2nnc(Cn3cccn3)n2C2CC2)CC1 — higher, -2.3%
- OC[C@H]1CC[C@]2(CC1)CN(Cc1ccccn1)Cc1ccccc1O2 — lower, -8.96%
- O=C(Cc1cccc(F)c1)N1CCCCC1c1ccn2ccnc2n1 (stereo not given) — lower, -10.5%
